According to PubChem BioAssay AID1985 (Southern Research Specialized Biocontainment Screening …, 2009):
Among all 2,300 compounds or so, about 1,000 (43%) were called active. How the calls were made is not given here. The set was probably picked from earlier hits. Some of the results follow. Measured potencies and affinities stand elsewhere.

Assay: modified counter assay using GFP fluorescence, PhoP regulon inhibitor project, dose response (AID 1985)
Settings: S. Typhi, 4 h; series mostly up to 150 µM

Compound | outcome
N#C/C(=C\c1ccc(O)c(O)c1)C(=O)c1ccc(O)c(O)c1 | inactive
COc1ccc(CNC(=O)CCC(=O)N2C[C@H]3C[C@H](C2)c2cccc(=O)n2C3)cc1 | inactive
CCOC(=O)Cc1nn(C)c(=O)c2ccccc12 | inactive
O=C(/C=C/c1c(F)cccc1Cl)N1CCOCC1 | inactive
COc1cc(OC)nc(NC(=O)C(C)C)n1 | inactive
NC(=O)c1c(NC(=O)CSc2nc(N)cc(=O)[nH]2)sc2c1CCCC2 | inactive
COCc1cc(=O)n2[nH]c(C)nc2n1 | inactive
Nc1ccc(S(=O)(=O)Nc2ccc(Cl)nn2)cc1 | inactive
CC1=C(c2ccccc2)SC2=NCCN21 | inactive
O=C(NCc1cccnc1)c1ccc(COc2ccc(Cl)cc2)cc1 | inactive
CN(C)CCNC(=O)c1ccc(COc2ccc(Cl)cc2Cl)cc1 | inactive
O=C(COc1ccc(Cl)cc1)N1CCCCC1 | inactive
Clc1ccc(OCc2nn3c(C4CCCCC4)nnc3s2)c(Cl)c1 | inactive
CC(=O)Nc1nc(C)c(-c2csc(Nc3ccc(O)cc3)n2)s1 | inactive
Cc1c(O)cccc1C(=O)N[C@@H](CSc1ccccc1)[C@H](O)CN1C[C@H]2CCCC[C@H]2C[C@H]1C(=O)NC(C)(C)C | inactive
CCc1nc(SCC(=O)NCCc2ccccc2)c2c(=O)n(C)c(=O)n(C)c2n1 | inactive
Cc1cc(=O)oc2c(CN(C)Cc3ccccc3)c(O)ccc12 | inactive
O=C(N/N=C\c1ccc(F)cc1)c1ccc(F)cc1 | inactive
CC(c1cccnc1)N(CCN(C)C)C(=O)Nc1ccc(Cl)c(Cl)c1 (stereo unspecified) | inactive
CC(C)CNC(CC(=O)O)c1ccccc1 (stereo unspecified) | inactive
CN(CCOc1ccc(Cl)cc1)CC(O)c1ccccc1 (stereo unspecified) | inactive
CCS(=O)(=O)N1CCC(C(=O)NCc2cc(OC)ccc2OC)CC1 | inactive
CNC(CC(=O)c1ccc([N+](=O)[O-])cc1)C(Cl)(Cl)Cl (stereo unspecified) | inactive

Compound | outcome
O=[N+]([O-])c1ccc(CN2CCSCC2)cc1 | inactive
COc1ccc(Cl)cc1NC(=O)CN(C)CC(=O)Nc1ccccc1C(F)(F)F | inactive
Cn1nnnc1SCc1nnc(-c2ccccc2Br)o1 | inactive
O=C(Nc1ccc(Cl)cc1)N1CCOC12CCC1(CC2)OCCO1 | inactive
Cc1cc(=O)oc2cc(OCC(=O)NC3CCCC3)ccc12 | inactive
Cc1ccc(CSc2nc3c(c(=O)[nH]2)CCC3)cc1 | inactive
COc1ccc(Nc2c3c(nc4ccccc24)CCC3)cc1 | inactive
Cc1cccc(Nc2c3c(nc4ccccc24)CCC3)c1 | inactive
FC(F)(F)c1ccccc1NC1=NCCC1 | inactive
CCCCNCCCOc1cccc(Cl)c1Cl | inactive
COc1ccccc1/C=N/N1C(=O)c2cccc3cccc(c23)C1=O | inactive
O=C(NC(=S)Nc1ccc(S(=O)(=O)Nc2nccs2)cc1)c1cccnc1 | inactive
C=CCSc1nnc(NC(=O)CSc2nc3ccccc3o2)s1 | inactive
CCOC(=O)c1nc2cc3n(c(CC(C)C)c-2c1C)CC(C)=C3C | inactive
NS(=O)(=O)c1ccc(CCNC(=O)C(=O)C2C(=O)Nc3ccccc32)cc1 (stereo unspecified) | inactive
COc1ccccc1-c1cc2nc(C)c(CCC(=O)NC(C)CCc3ccco3)c(C)n2n1 (stereo unspecified) | inactive
CC(C)C(=O)Nc1ccccc1-c1nc2ccccc2[nH]c1=O | inactive
COc1cccc(NC(=O)CN(C)C(C)C(=O)Nc2ccc(S(=O)(=O)N3CCOCC3)cc2)c1 (stereo unspecified) | inactive
O=C(Nc1ccc(S(=O)(=O)N2CCCC2)cc1)c1cccnc1 | inactive
COc1ccc(N(C(=O)c2cccnc2)S(=O)(=O)c2ccc(F)cc2)cc1 | inactive
CCOC(=O)C(O)(NC(=O)c1cccnc1)C(F)(F)F (stereo unspecified) | inactive
N/C(=N\OC(=O)C(c1ccccc1)c1ccccc1)c1ccncc1 | inactive
N/C(=N\OC(=O)COc1ccc2ccccc2c1)c1ccccn1 | inactive

Compound | outcome
O=C1CCCC2=C1C(c1ccncc1)Nc1ccccc1N2 (stereo unspecified) | inactive
COCCNC(=O)Cn1cnc2c1c(=O)n(C)c(=O)n2C | inactive
c1ccc2sc(N3CN(CCN4CCOCC4)CN(c4nc5ccccc5s4)C3)nc2c1 | inactive
CC1CCN(c2nc3ccc(C(=O)NCCCN4CCCCC4)cc3s2)CC1 | inactive
CN1CCN(c2ccccc2NC(=O)c2sc3ccccc3c2Cl)CC1 | inactive
CN(C)CCOC(=O)c1sc2ccccc2c1Cl | inactive
COc1ccc2sc(N(CCCN(C)C)C(=O)c3ccc(S(=O)(=O)N4CCc5ccccc5C4)cc3)nc2c1 | inactive
COc1cc(CNCCCN2CCOCC2)c(Br)cc1OCC(=O)Nc1ccccc1C | inactive
CCc1c(C)nc2cc(-c3cc(OC)cc(OC)c3)nn2c1N1CCCC1 | inactive
Cc1ccc(C2CC(=O)NC(SCCC(C)C)=C2C#N)cc1 (stereo unspecified) | inactive
COc1ccc2c(c1)c1nc(SCC(C)C)n(CCO)c(=O)c1n2C | inactive
O=C(NCC1CCCO1)c1cc2ccccc2oc1=O (stereo unspecified) | inactive
O=S(=O)(c1ccccc1)c1nc(-c2cccs2)oc1NCC1CCCO1 (stereo unspecified) | inactive
O=C(O)c1ccc(CSc2nnnn2C2CCCCC2)cc1 | inactive
Cc1cc(NC(=O)COC(=O)c2cccc(S(=O)(=O)N(C)C3CCCCC3)c2)no1 | inactive
O=C(O)Cn1c(=O)c2c3c(sc2n(Cc2ccccc2F)c1=O)CCCC3 | inactive
CC1(C)Oc2ccc3ccc(=O)oc3c2/C(=C/NCCN/C=C2\C(=O)C(C)(C)Oc3ccc4ccc(=O)oc4c32)C1=O | inactive
Cc1cccc(N(C(=O)CCC(=O)Nc2ccccn2)C(C(=O)NC(C)C)c2ccc(O)cc2)c1 (stereo unspecified) | inactive
CCN1CCN(C(=O)Cc2coc3cc(C)cc(C)c23)CC1 | inactive
CCN1CCN(C(=O)/C=C/c2cccc(Cl)c2)CC1 | inactive
CN1CCN(C(=O)CSc2ccc(Cl)cc2)CC1 | inactive
CCN1CCN(C(=O)c2cc3ccc(OC)cc3[nH]2)CC1 | inactive
O=C(O)c1cc2cc(F)ccc2[nH]1 | inactive

Compound | outcome
COC(=O)C(O)(c1c(C)[nH]n(-c2ccccc2)c1=O)C(F)(F)F (stereo unspecified) | inactive
COc1cccc(C(c2c(C)[nH]n(-c3ccccc3)c2=O)c2c(C)[nH]n(-c3ccccc3)c2=O)c1O | inactive
Cc1c(-n2c(SCC(=O)C(C)(C)C)nc3ccccc3c2=O)c(=O)n(-c2ccccc2)n1C | inactive
CC(=O)NCCn1c(SCc2ccccc2C)nc2ccccc2c1=O | inactive
Cc1nc(SCC(=O)N2c3ccccc3Sc3ccccc32)n[nH]1 | inactive
CC1(C)Cc2c(sc(NC(=O)COc3ccc(Cl)cc3)c2C(N)=O)C(C)(C)N1 | inactive
COc1ccccc1NC(=O)CN1CCC(c2nc3ccc(C)cc3[nH]2)CC1 | inactive
CCC1Oc2ccc(C)cc2N(CC(=O)NCC2COc3ccccc3O2)C1=O (stereo unspecified) | inactive
COc1ccc(C)cc1NC(=O)C1CCN(S(=O)(=O)c2c(C)noc2C)CC1 | inactive
COc1ccccc1-n1nc(C(=O)NCc2ccco2)c2ccccc2c1=O | inactive
CC1CCN(CCCNC(=O)c2ccc3c(=O)n(Cc4ccc(Cl)cc4)c(=S)[nH]c3c2)CC1 | inactive
O=C(O)CC12CC3CC(C1)CC(n1ncc(NCC4CCCO4)c(Cl)c1=O)(C3)C2 (stereo unspecified) | inactive
CCOC(=O)c1nc(C)n(-c2cc(Cl)ccc2Cl)n1 | inactive
Cc1ccc(CN2C3=NCCN3c3ccccc32)cc1 | inactive
O=C(CN1C2=NCCN2c2ccccc21)c1ccco1 | inactive
O=c1cc(-c2ccccc2)nc(N2CCN(Cc3ccccc3)CC2)[nH]1 | inactive
COc1cccc2[nH]c3c(N4CCN(Cc5ccc6c(c5)OCO6)CC4)ncnc3c12 | inactive
c1cc2c(cc1Oc1nc(N3CCOCC3)nc(N3CCOCC3)n1)OCO2 | inactive
Cc1ccc2nc3c(c(N)c2c1)CCN3C | inactive
CC(C)N=C(N)N=C(N)Nc1ccc(Cl)cc1 | inactive
Cc1cc(NCCCn2ccnc2)n2ncc(-c3ccccc3)c2n1 | inactive
C[C@@H](C(=O)NC1CCCC1)N1C(=O)N2CCc3c([nH]c4ccccc34)[C@@]2(C)C1=O | inactive
O=S1(=O)CC=C(CSC(=S)NC2CCS(=O)(=O)C2)C1 (stereo unspecified) | inactive

Compound | outcome
CCc1cc(CNC(=O)C2CCC(=O)N(Cc3cccc(F)c3)C2)on1 (stereo unspecified) | inactive
CC(C)NC(=O)CN1CCN(Cc2nc(C(c3ccccc3)c3ccccc3)no2)CC1 | inactive
Cc1cnc(NC(=O)CN2C(=O)C3CC=CCC3C2=O)s1 (stereo unspecified) | inactive
Cc1cc(NS(=O)(=O)c2ccc(Nc3nc(-c4sc(NC(=O)c5ccccc5)nc4C)cs3)cc2)no1 | inactive
CCc1nnc(NS(=O)(=O)c2ccc(NC(=S)NC(=O)/C=C/c3ccc(C(C)C)cc3)cc2)s1 | inactive
COc1nccnc1NS(=O)(=O)c1ccc(NC(=S)NC(=O)c2cccnc2)cc1 | inactive
Cc1cc(NS(=O)(=O)c2ccc(NC(=O)C(C)Oc3ccc4c(C)cc(=O)oc4c3)cc2)no1 (stereo unspecified) | inactive
CC(C)n1cnnc1SCC(=O)Nc1ccc(Br)cc1F | inactive
COC(=O)c1ccc(C)c(NC(=O)CN2C(=O)c3ccccc3S2(=O)=O)c1 | inactive
CS(=O)(=O)c1cnc2c(-c3ccc(F)cc3)cnn2c1N | inactive
O=C(CCl)NC1CCCc2ccccc21 (stereo unspecified) | inactive
COc1ccc(NC(=O)N2CCc3ccccc32)cc1 | inactive
Cc1ccc(NC(=O)C(=O)NCc2ccncc2)cc1 | inactive
S=C(NCc1ccc(Cl)cc1)Nc1ccncc1 | inactive
CCOc1ccccc1NC(=O)Nc1ccncc1 | inactive
CCCCOc1ccc(-c2nnn(CC(=O)Nc3ncc(CC(=O)OCC)s3)n2)cc1 | inactive
CCOc1ccc(N2C(=O)CN(O)C=C3N=c4ccccc4=C32)cc1 | inactive
Cc1cccc(OCCSc2nnc(-c3ccoc3C)n2C)c1 | inactive
O=C(NCCCN1CCOCC1)c1sc2cc(Cl)ccc2c1Cl | inactive
